{"source": "PubChem BioAssay (NCATS)", "note": "Records with an inconclusive call do not appear. Activity calls are given as the source filed them. Calls follow the shape of the full dose curve. Potency is read from the fitted curve at half-maximal effect."}
{"assay": "Cell Viability - SK-N-SH (AID 435);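 also: compound exposure lasted 40 h at 37 °C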", "conditions": "SK-N-SH neuroblastoma cell viability qHTS", "excerpt": "NIH Chemical Genomics Center [NCGC]\nNIH Molecular Libraries Screening Centers Network [MLSCN]\nNational Institutes of Environmental Health Sciences [NIEHS]\nNational Toxicology Program [NTP]\nWe have developed a 1536-well cell-based assay for quantitative high throughput screening (qHTS) against a number of cell lines to determine in vitro cytotoxicity of small molecules. This particular assay uses the SK-N-SH cell line which is derived from human neuroblastoma.\nNCGC Assay Protocol Summary:\nThe CellTiter-Glo luminescent cell viability assay (Promega) is a homogeneous method to measure the number of viable cells in culture. The end point readout of this assay is based on quantitation of intracellular ATP, an indicator of metabolic activity, using the luciferase reaction. Luciferase catalyzes the oxidation of beetle Luciferin to oxyluciferin and light in the presence of ATP. The luminescent signal is proportional to amount of ATP present.\nUsing the CellTiter-Glo luminescent cell viability assay, the amount of cellular ATP was measured in the SK-N-SH cell line with complete culture medium following compound treatment for 40 hours. The assay was performed in opaque white Kalypsys 1536-well plates. In the screen, tamoxifen and doxorubicin were used as positive controls. Library compounds were measured for their ability to cause acute toxicity in the cell line, as reflected by a decrease in intracellular ATP levels, in a concentration-dependent manner. Data were normalized to the controls for basal activity (DMSO only) and 100% inhibition (100 uM tamoxifen). AC50 values were determined from concentration-response data modeled with the standard Hill equation.\nqHTS protocol fo CellTiter Glo SK-N-SH cellular assay\n[Step] [Parameter] [Value] [Description]\n1. Reagent; 5 uL; 1500 SK-N-SH cells/well\n2. Time; 5 hr; 37 °C incubation\n4. Controls; 23 nL; Tamoxifen 0.34 uM to 100 uM & Doxorubicin 0.02 nM to 100 uM\n5. Time; 40 hr; 37 °C incubation\n6. Reagent; 5 uL; CellTiter Glo reagent\n7. Time; 20 min; Room Temperature\n8. Detection; Luminescence; Viewlux plate reader\nKeywords: cell viability, cytotoxicity, SK-N-SH cell line, luminescence, NTPHTS, NTPHTS_NCGC, NIEHS, EPA, DSSTox, MLSMR, MLSCN, NIH Roadmap, qHTS, NCGC"}
{"smiles": "CN(C)c1ccc(N)cc1", "Potency": "41.7 µM (active)"}
{"smiles": "BrCC(Br)C1CCC(Br)C(Br)C1", "note": "(stereo not given)", "Potency": "> 92 µM (inactive)"}
{"smiles": "Oc1cccc(Cl)c1Cl", "Potency": "> 92 µM (inactive)"}
{"smiles": "[O-][Cl+2]([O-])O", "Potency": "> 92 µM (inactive)"}
{"smiles": "O=C(O)C(Cl)(Cl)Br", "Potency": "> 92 µM (inactive)"}
{"smiles": "Cc1cnc[nH]1", "Potency": "> 92 µM (inactive)"}
{"smiles": "CCCCOC(C)=O", "Potency": "> 92 µM (inactive)"}
{"smiles": "Cc1ccc2c(C)cccc2c1", "Potency": "> 92 µM (inactive)"}
{"smiles": "O=[N+]([O-])CCO", "Potency": "> 92 µM (inactive)"}
{"smiles": "ClP(Cl)(Cl)(Cl)Cl", "Potency": "> 92 µM (inactive)"}
{"smiles": "Nc1cc(Cl)cc(C(=O)O)c1Cl", "Potency": "> 92 µM (inactive)"}
{"smiles": "Nc1ncc([N+](=O)[O-])s1", "Potency": "> 92 µM (inactive)"}
{"smiles": "C/C=C/C=O", "Potency": "> 92 µM (inactive)"}
{"smiles": "Clc1cc(Cl)c(Cl)c(Cl)c1", "Potency": "> 92 µM (inactive)"}
{"smiles": "Nc1ccc(Cl)c(Cl)c1", "Potency": "> 92 µM (inactive)"}
{"smiles": "CC(C)(C)c1ccccc1O", "Potency": "> 92 µM (inactive)"}
{"smiles": "CN(C)c1ccc(N(C)C)cc1", "Potency": "> 92 µM (inactive)"}
{"smiles": "CCC/C=N/O", "Potency": "> 92 µM (inactive)"}
{"smiles": "C=C(C)CCl", "Potency": "> 92 µM (inactive)"}
{"smiles": "Cc1cc(N=Nc2ccccc2C)ccc1N", "Potency": "> 92 µM (inactive)"}
{"smiles": "Nc1c(Cl)cc([N+](=O)[O-])cc1Cl", "Potency": "> 92 µM (inactive)"}
{"smiles": "CCCCC(CC)COC(=O)c1ccc(C(=O)OCC(CC)CCCC)c(C(=O)OCC(CC)CCCC)c1", "note": "(stereo not given)", "Potency": "> 92 µM (inactive)"}
{"smiles": "Cc1ccc([N+](=O)[O-])cc1", "Potency": "> 92 µM (inactive)"}
{"smiles": "Nc1ccc(Oc2ccc(N)cc2)cc1", "Potency": "> 92 µM (inactive)"}
{"smiles": "Cc1ccccc1[N+](=O)[O-]", "Potency": "> 92 µM (inactive)"}
{"smiles": "Cc1ccc(N)cc1N", "Potency": "> 92 µM (inactive)"}
{"smiles": "Oc1cccc(Cl)c1", "Potency": "> 92 µM (inactive)"}
{"smiles": "CCN(CC)CCO", "Potency": "> 92 µM (inactive)"}
{"smiles": "O=S(=O)(Cl)c1ccccc1", "Potency": "> 92 µM (inactive)"}
{"smiles": "O=[N+]([O-])c1cccc2c([N+](=O)[O-])cccc12", "Potency": "> 92 µM (inactive)"}
{"smiles": "Brc1cccc(-c2ccccc2)c1", "Potency": "> 92 µM (inactive)"}
{"smiles": "O=C(Cl)c1ccccc1F", "Potency": "> 92 µM (inactive)"}
{"smiles": "ClCCBr", "Potency": "> 92 µM (inactive)"}
{"smiles": "COC(=O)c1ccccc1N", "Potency": "> 92 µM (inactive)"}
{"smiles": "OC[P+](CO)(CO)CO", "Potency": "> 92 µM (inactive)"}
{"smiles": "CCCCCCCCCCCCCl", "Potency": "> 92 µM (inactive)"}
{"smiles": "C=CC=O", "Potency": "> 92 µM (inactive)"}
{"smiles": "O=NN1CCCCC1", "Potency": "> 92 µM (inactive)"}
{"smiles": "CCOP(=S)(OCC)Oc1nc(Cl)c(Cl)cc1Cl", "Potency": "> 92 µM (inactive)"}
{"smiles": "CN(C)C(=O)Nc1cccc(C(F)(F)F)c1", "Potency": "> 92 µM (inactive)"}
